Assay [1] is described as follows: qHTS assay to identify small molecule antagonists of the sonic hedgehog signaling (Shh) pathway (AID 1259369; calls by dose curve; further: nearly all actives have a fitted effect of over 45% in size). The essentials:
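Stable Gli1-Luc reporter NIH/3T3 clone; quantitative HTS in stimulated mode with conditioned medium. Luminescence measured after 24hr compound treatment at 37 C.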
(In general: Quantitative high-throughput screening tests each substance at several concentrations.)

Assay [2] can be described thus: qHTS assay to identify small molecule agonists of the androgen receptor (AR) signaling pathway in the presence of an antagonist - cell viability counter screen (AID 1259379). Further: nearly all actives have a fitted effect of over 25% in size.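 On activity change, negative = cytotoxicity: MDA-kb2 human breast cancer cells carrying an MMTV luciferase reporter; series mostly up to about 92 µM.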 In outline:
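Nilutamide-containing (3.0uM final) MDA-kb2 cultures, 3,000 cells/well, were treated with compounds across 15 concentrations. After 16 hr at 37C with no CO2, cell viability was determined by CellTiter-Fluor fluorescence in the luciferase assay wells.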

The nature of assay [3]: qHTS assay to identify small molecule agonists of the estrogen receptor beta (ER-beta) signaling pathway - cell viability counter screen (AID 1259380). Further: nearly all actives have a fitted effect of over 30% in size. In outline: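 Steps: plate ER-beta-UAS-bla HEK293T cells, rest 6 hr; add compounds in DMSO; incubate 16 hr at 37C, 5% CO2; add FRET substrate 2 hr; add CellTiter-Glo, wait 30 min at room temperature; read luminescence.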
Assay [4] in a line: qHTS assay to identify small molecule antagonists of the estrogen receptor beta (ER-beta) signaling pathway - cell viability counter screen (AID 1259382). Further: nearly all actives have a fitted effect of over 55% in size. On activity change, negative = cytotoxicity: series mostly up to about 92 µM. The essentials: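 Viability is scored by CellTiter-Glo luminescence (30 min, room temperature) in ER-beta-UAS-bla HEK293T wells already read for reporter fluorescence. Compound exposure lasts 16 hr at 37C alongside 1nM 17-beta-estradiol in charcoal-stripped serum medium.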

Assay [5] concerns the target Estrogen receptor (Homo sapiens) (UniProt P03372). Description: qHTS assay to identify small molecule agonists of the estrogen receptor alpha (ER-alpha) signaling pathway in the presence of an antagonist (AID 1259383; calls by dose curve; further: nearly all actives have a fitted effect of over 15% in size). In outline: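 Readout was ERE-driven luciferase luminescence in VM7Luc4E2 cells, which express full-length ER-alpha endogenously. Compounds were tested at 15 concentrations for 22hr alongside 10.0nM ICI-182,780 (final concentration).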

A short description of assay [6]: qHTS assay to identify small molecule agonists or antagonists of the thyroid stimulating hormone receptor (TSHR) signaling pathway - wild type cell line counter screen (AID 1259384; calls by dose curve). The essentials: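 Counter screen in untransfected Hek293: compounds (15-point titration, triplicate) plus phosphodiesterase inhibitor Ro20-1724 added after 18 h plating; 30 min RT. Intracellular cAMP via competitive d2/cryptate immunoassay, 1 h incubation.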

The target of assay [7] is Thyrotropin receptor (Homo sapiens) (UniProt P16473). Put plainly: qHTS assay to identify small molecule antagonists of the thyroid stimulating hormone receptor (TSHR) signaling pathway (AID 1259385; calls by dose curve; further: nearly all actives have a fitted effect of over 20% in size). In outline:
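Antagonist mode: compound-treated TSHR-expressing HEK293 cells were stimulated with 1.5 ng/mL TSH (final) in presence of Ro20-1724 for 30 min at RT. HTRF cAMP detection after 1 h; each compound tested at 15 concentrations, triplicate.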

Assay [8] deals with Androgen receptor (Homo sapiens) (UniProt P10275). Put plainly: qHTS assay to identify small molecule agonists of the androgen receptor (AR) signaling pathway in the presence of an antagonist (AID 1259381; calls by dose curve; further: nearly all actives have a fitted effect of over 15% in size). In outline: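 Reporter-gene luminescence from MDA-kb2 cells exposed 16hr at 37C (0% CO2) to 15-point compound titrations with 3.0uM final nilutamide as AR antagonist.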
Androgen receptor (Homo sapiens), sequence (P10275 whole entry, looked up): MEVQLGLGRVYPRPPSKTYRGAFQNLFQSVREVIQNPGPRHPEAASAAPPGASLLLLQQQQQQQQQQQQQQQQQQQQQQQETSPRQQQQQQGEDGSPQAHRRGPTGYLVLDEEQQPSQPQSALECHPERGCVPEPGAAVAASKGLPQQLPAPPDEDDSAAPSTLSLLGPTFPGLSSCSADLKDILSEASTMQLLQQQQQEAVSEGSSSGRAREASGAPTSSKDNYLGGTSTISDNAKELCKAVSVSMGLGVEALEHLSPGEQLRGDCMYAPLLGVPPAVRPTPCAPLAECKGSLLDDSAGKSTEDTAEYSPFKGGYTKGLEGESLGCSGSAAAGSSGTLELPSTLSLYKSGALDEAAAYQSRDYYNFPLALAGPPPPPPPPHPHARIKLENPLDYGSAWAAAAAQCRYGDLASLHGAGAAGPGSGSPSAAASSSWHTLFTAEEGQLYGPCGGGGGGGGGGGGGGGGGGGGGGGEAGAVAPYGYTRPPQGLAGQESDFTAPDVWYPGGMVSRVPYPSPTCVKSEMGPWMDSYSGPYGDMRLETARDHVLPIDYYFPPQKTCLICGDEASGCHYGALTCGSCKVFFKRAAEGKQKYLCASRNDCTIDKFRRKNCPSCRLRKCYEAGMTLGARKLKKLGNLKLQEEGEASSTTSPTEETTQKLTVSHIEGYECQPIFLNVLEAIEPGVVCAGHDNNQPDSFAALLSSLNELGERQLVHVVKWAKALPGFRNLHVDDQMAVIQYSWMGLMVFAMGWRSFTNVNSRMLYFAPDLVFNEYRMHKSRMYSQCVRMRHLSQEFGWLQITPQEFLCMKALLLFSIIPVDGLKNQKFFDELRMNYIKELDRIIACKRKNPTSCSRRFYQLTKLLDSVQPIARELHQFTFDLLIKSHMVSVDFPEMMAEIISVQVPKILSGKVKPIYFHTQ

Where “and” joins values, the source holds several entries; their conditions need not be identical. Equal values may be shown once. Records with an inconclusive call do not appear. More than one record can exist for a structure, and the calls need not agree. Calls of active or inactive are those of the source. Unless noted, the call rests on the fitted dose curve; in most records, active means well fitted curve in the direction sought with a large enough effect in the repeat runs; inconclusive means weak or mixed curves; inactive means no such curve, though single readings can be large; an effect the other way counts as inactive or inconclusive.
On the % scale 0 is the no-effect control and ±100 the full control effect; potency means the concentration at half of the fitted maximal effect.

Estrogen receptor (Homo sapiens), sequence (P03372 whole entry, looked up): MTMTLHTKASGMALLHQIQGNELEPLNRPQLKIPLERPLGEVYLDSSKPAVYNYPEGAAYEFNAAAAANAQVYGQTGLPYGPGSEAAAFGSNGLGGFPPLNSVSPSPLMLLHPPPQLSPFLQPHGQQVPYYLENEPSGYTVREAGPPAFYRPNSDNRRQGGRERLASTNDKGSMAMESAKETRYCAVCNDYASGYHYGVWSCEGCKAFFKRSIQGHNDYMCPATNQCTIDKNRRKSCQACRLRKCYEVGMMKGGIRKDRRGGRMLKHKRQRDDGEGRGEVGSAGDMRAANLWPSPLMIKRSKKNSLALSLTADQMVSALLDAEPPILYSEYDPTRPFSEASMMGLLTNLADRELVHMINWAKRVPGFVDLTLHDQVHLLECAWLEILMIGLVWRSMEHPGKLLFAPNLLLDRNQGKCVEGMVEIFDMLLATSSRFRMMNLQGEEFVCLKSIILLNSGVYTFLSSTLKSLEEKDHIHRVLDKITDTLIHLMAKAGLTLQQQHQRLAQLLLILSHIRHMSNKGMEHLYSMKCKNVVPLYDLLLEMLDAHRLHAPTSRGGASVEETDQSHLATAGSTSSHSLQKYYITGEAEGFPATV
Thyrotropin receptor (Homo sapiens), sequence (P16473 whole entry, looked up): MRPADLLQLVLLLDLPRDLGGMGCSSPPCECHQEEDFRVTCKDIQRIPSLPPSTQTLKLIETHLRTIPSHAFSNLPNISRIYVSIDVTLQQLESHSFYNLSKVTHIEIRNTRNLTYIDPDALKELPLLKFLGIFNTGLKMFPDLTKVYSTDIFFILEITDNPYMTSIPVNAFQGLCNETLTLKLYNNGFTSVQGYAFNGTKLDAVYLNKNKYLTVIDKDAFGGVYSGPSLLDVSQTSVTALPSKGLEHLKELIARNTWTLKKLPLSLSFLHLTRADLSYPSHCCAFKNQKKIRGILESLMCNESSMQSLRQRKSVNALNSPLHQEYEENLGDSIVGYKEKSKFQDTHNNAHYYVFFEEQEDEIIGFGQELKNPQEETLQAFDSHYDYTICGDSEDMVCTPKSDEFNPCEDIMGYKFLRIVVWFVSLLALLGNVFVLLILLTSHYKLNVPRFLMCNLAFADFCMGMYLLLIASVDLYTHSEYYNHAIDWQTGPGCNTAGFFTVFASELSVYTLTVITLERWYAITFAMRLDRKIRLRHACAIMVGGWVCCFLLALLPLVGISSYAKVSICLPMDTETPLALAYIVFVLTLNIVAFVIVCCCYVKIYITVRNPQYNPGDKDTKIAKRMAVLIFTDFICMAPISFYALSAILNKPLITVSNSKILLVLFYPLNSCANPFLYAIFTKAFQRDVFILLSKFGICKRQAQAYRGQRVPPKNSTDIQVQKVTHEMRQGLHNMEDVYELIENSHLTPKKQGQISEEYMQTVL

Take `CC(=O)[O-].CC(=O)[O-].CC(=O)[O-].[Sb+3]`: the activity change, negative = inhibition in assay [1] is 2.99% [at 3.27 µM] (inactive). The activity change, negative = cytotoxicity is 3.2% [at 3.27 µM] (inactive) in assay [2], 2.42% [at 3.32 µM] (inactive) in assay [3] and -1.85% [at 3.27 µM] (inactive) in assay [4].

Take `O.O.O.O.O.O.O.O=S(=O)([O-])[O-].[Co+2]`: the Potency entry in assay [1], in assay [2], in assay [3] and in assay [4] was “inactive” in each case.

Consider `CCCCC(CC)COC(=O)OOC(C)(C)C` (stereo unspecified), for which the Potency entry in assay [1], in assay [2], in assay [3] and in assay [4] was “inactive” throughout.

As for `CC[C@H](C)[C@H]1O[C@]2(C=C[C@@H]1C)C[C@@H]1C[C@@H](C/C=C(\C)[C@@H](O[C@H]3C[C@H](OC)[C@@H](O[C@H]4C[C@H](OC)[C@@H](NC)[C@H](C)O4)[C@H](C)O3)[C@@H](C)/C=C/C=C3\CO[C@@H]4[C@H](O)C(C)=C[C@@H](C(=O)O1)[C@]34O)O2`, the Potency in assay [1] is 3.06 µM (active); in assay [2] it was 19.3 µM (active); in assay [3], 9.69 µM (active); in assay [4] it was 21.7 µM (active); in assay [7] it was 27.3 µM (active). In addition, the Potency entry in assay [5] and in assay [6] was “inactive” throughout.

As for `COc1nc(C)nc(NC(=O)NS(=O)(=O)c2ccccc2Cl)n1`, the Potency result in assay [1], in assay [2], in assay [3], in assay [4], in assay [5] and in assay [6] was “inactive” in each case. Further, the Potency result in assay [7] was “inactive”.

On to `CC[N+]1(CC)CCC(OC(=O)C(O)(c2ccccc2)c2ccccc2)C1` (stereo unspecified), for which the Potency entry in assay [1], in assay [2], in assay [3], in assay [4], in assay [5] and in assay [6] was “inactive” each time. For the same compound, the Potency entry in assay [7] was “inactive”.

For the compound `C[C@]12C/C(=C/O)C(=O)C[C@@H]1CC[C@@H]1[C@@H]2CC[C@@]2(C)[C@H]1CC[C@]2(C)O`, the Potency is 15.5 µM (active) in assay [1]; 61.7 µM (active) and inactive in assay [2]; 49 µM (active) and 26.6 µM (active) in assay [3]; 49 µM (active) in assay [4]; 8.71 µM (active) and 21.1 µM (active) in assay [5]. Also, the Potency result in assay [6] and in assay [7] was “inactive” each time.

`CC(Cc1ccc(O)cc1)NCC(O)c1cc(O)cc(O)c1` (stereo unspecified): the Potency result in assay [1], in assay [2], in assay [3], in assay [4], in assay [5] and in assay [7] was “inactive” throughout. In addition, in assay [6], the Potency was 0.668 µM (active).

As to `[C-]1=CC=CC1.[Cl][Zr+2][Cl].c1cc[cH-]c1`, the Potency entry in assay [1], in assay [2], in assay [3] and in assay [4] was “inactive” each time.

Take `CCCCn1cc[n+](C)c1.[Cl][Fe-]([Cl])([Cl])[Cl]`: the Potency result in assay [1], in assay [2], in assay [3] and in assay [4] was “inactive” throughout.

For the compound `CC(O)C(=O)[O][Hg][c]1ccccc1` (stereo unspecified), the Potency was 0.0306 µM (active) in assay [1]; 6.86 µM (active) in assay [2]; 4.86 µM (active) in assay [3]; 4.33 µM (active) in assay [4]; 5.66 µM (active) in assay [6]; 54.5 µM (active) in assay [7]. In assay [5], the Potency entry is “inactive”.

As for `Nc1nc(N)c(N)c(N)n1`, the Potency entry in assay [1], in assay [2], in assay [3] and in assay [4] was “inactive” in each case.

In the case of `Clc1cc(Cl)c(-c2cc(Cl)c(Cl)cc2Cl)cc1Cl`, the Potency entry in assay [1], in assay [2], in assay [3], in assay [4] and in assay [6] was “inactive” throughout.

As to `O=C(NC(=O)c1c(F)cccc1F)Nc1ccc(Oc2ccc(C(F)(F)F)cc2Cl)cc1F`, the figures for the Potency in assay [1] and in assay [2] were 6.86 µM (active) and 68.6 µM (active), respectively. Besides, the Potency entry in assay [3], in assay [4] and in assay [6] was “inactive” each time.

Consider `CC(=O)[O-].CC(=O)[O-].O.O.O.[Pb+2]`, for which the Potency entry in assay [1], in assay [2], in assay [3] and in assay [4] was “inactive” throughout.

As to `CC(=O)[O-].CC(=O)[O-].O.O.[Zn+2]`, the Potency result in assay [1], in assay [2], in assay [3] and in assay [4] was “inactive” in each case.

For `[Cl-].[Cl-].[Sn+2]`, the Potency entry in assay [1], in assay [2], in assay [3] and in assay [4] was “inactive” in each case.

For the compound `[F][Sn]([c]1ccccc1)([c]1ccccc1)[c]1ccccc1`, the Potency in assay [1] was 0.0486 µM (active); in assay [2] it was 4.33 µM (active); in assay [3], 1.22 µM (active); in assay [4] it was 1.22 µM (active); in assay [7], 15.4 µM (active). Besides, the Potency result in assay [5] and in assay [6] was “inactive” throughout.

As for `O=P(Cl)(Cl)Cl`, the Potency result in assay [1], in assay [2], in assay [3], in assay [4], in assay [5] and in assay [6] was “inactive” each time. The Potency result in assay [7] was “inactive”.

Take `COC(=O)c1cc(Oc2ccc(Cl)cc2Cl)ccc1[N+](=O)[O-]`: the Potency result in assay [1], in assay [2], in assay [3], in assay [4], in assay [5] and in assay [6] was “inactive” each time.

Turning to `C=C(C)C(=O)[O][Sn]([CH2]CCC)([CH2]CCC)[CH2]CCC`, the Potency in assay [1] is 0.217 µM (active); in assay [2], 1.72 µM (active); in assay [3], 1.37 µM (active); in assay [4] it was 1.54 µM (active); in assay [7], 12.2 µM (active). Further, the Potency entry in assay [5] and in assay [6] was “inactive” each time.

Consider `CCn1cc[n+](C)c1` (tested in a mixture with another compound), for which the Potency entry in assay [1], in assay [2], in assay [3] and in assay [4] was “inactive” throughout.

On to `CCN(CC)C(=S)S`, for which the Potency was 5.49 µM (active) and 2.42 µM (active) in assay [1]; 6.08 µM (active) and 9.69 µM (active) in assay [3]; 12.1 µM (active) in assay [4]. The Potency result in assay [2], in assay [5], in assay [6] and in assay [7] was “inactive” throughout.

In the case of `O=C(O)[C@H](O)[C@@H](O)C(=O)O`, the Potency result in assay [1], in assay [2], in assay [3], in assay [4] and in assay [5] was “inactive” in each case.

With `CC(=O)[O][Sn]([c]1ccccc1)([c]1ccccc1)[c]1ccccc1`, the Potency in assay [1] is 0.0545 µM (active); in assay [2], 0.77 µM (active); in assay [3], 0.137 µM (active); in assay [4], 0.137 µM (active); in assay [7] it was 19.3 µM (active). For the same compound, the Potency entry in assay [5] and in assay [6] was “inactive” each time.

With `CCCCn1cc[n+](C)c1` (tested in a mixture with another compound), the Potency entry in assay [1], in assay [2], in assay [3] and in assay [4] was “inactive” throughout.

For `CCN(CC)C(=O)N[C@@H]1C=C2c3cccc4[nH]cc(c34)C[C@@H]2N(C)C1`, the Potency result in assay [1], in assay [2], in assay [3], in assay [4], in assay [5] and in assay [6] was “inactive” in each case. For the same compound, the Potency result in assay [7] was “inactive”.

For the compound `COC(=O)N(OC)c1ccccc1COc1ccn(-c2ccc(Cl)cc2)n1`, the Potency is 0.0686 µM (active) in assay [1], 1.37 µM (active) in assay [2] and 0.969 µM (active) in assay [3]. Further, the Potency entry in assay [4], in assay [5], in assay [6] and in assay [7] was “inactive” each time.

For `CC(=O)[O-].CC(=O)[O-].[Co+2]`, the Potency result in assay [1], in assay [2], in assay [3] and in assay [4] was “inactive” each time.

Take `CCCCN(CCCC)C(=S)S`: the Potency result in assay [1], in assay [2], in assay [3], in assay [4] and in assay [5] was “inactive” each time.

Consider `CC(Cc1ccc2c(c1)OCO2)NO` (stereo unspecified), for which the Potency result in assay [1], in assay [2], in assay [3], in assay [4], in assay [5] and in assay [6] was “inactive” each time. Further, the Potency entry in assay [7] is “inactive”.

Regarding `C=CCBr`, the Potency entry in assay [1], in assay [2], in assay [3], in assay [4], in assay [5] and in assay [6] was “inactive” throughout. The Potency result in assay [7] was “inactive”.

For the compound `CCOC(=O)CCN(SN(C)C(=O)Oc1cccc2c1OC(C)(C)C2)C(C)C`, in assay [1], the Potency is 54.5 µM (active). In addition, the Potency entry in assay [2], in assay [3], in assay [4], in assay [5], in assay [6] and in assay [7] was “inactive” throughout.

As for `O.O.O.O.O.O.O=S(=O)([O-])[O-].[Ni+2]`, the Potency entry in assay [1], in assay [2], in assay [3] and in assay [4] was “inactive” throughout.

As for `C[C@]12Cc3cn[nH]c3C[C@@H]1CC[C@@H]1[C@@H]2CC[C@@]2(C)[C@H]1CC[C@]2(C)O`, the values for the Potency in assay [1], in assay [3] and in assay [4] were 13.3 µM (active), 8.41 µM (active) and 6.68 µM (active), respectively. The Potency entry in assay [2], in assay [6] and in assay [7] was “inactive” throughout.

On to `O=C1C2(Cl)C3(Cl)C4(Cl)C(Cl)(Cl)C5(Cl)C3(Cl)C1(Cl)C5(Cl)C24Cl` (stereo unspecified), for which the Potency was 12 µM (active) and 29.3 µM (active) in assay [1]; 13.5 µM (active) and inactive in assay [8]; 26.9 µM (active) and 58.5 µM (active) in assay [4]. Further, in assay [6], the Potency result is “inactive”.

For the compound `ClCBr`, the Potency result in assay [1], in assay [2], in assay [4], in assay [5], in assay [6] and in assay [7] was “inactive” in each case.

The values are drawn from PubChem BioAssay (Tox21).
